Test results taken from PubChem BioAssay AID449746 (Sanford-Burnham Center for Chemical Genomics, 2010).
About 680 (34%) of roughly 2,000 compounds were called active. Cut-off read from the data, not from the text of the source: active = inhibition mostly above about 28% (no sharp cut-off); inactive = mostly below about 22%. A selection follows.

Experiment: lowers stimulated NF-kB luciferase signal in 697 cells – cell-based, luminescence, single concentration, B-cell NF-kB inhibitor project, confirmation (AID 449746)
Conditions: 697 B-cell NF-kB luciferase, PMA/ionomycin, 16 h; at 4 µM; active compounds read high
In the case of `CCCCCCCCCCCCn1ccc(=N)cc1`, the inhibition is reported as 50% (active).
